Assay [1] in a line: AP1 Signaling Pathway (AID 357; active means well fitted curve in either direction with a large enough effect, not every such curve was filed as active;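 further: ME-180 reporter cells stimulated with EGF at its EC50 level; on the % scale 0 is the no-effect control and ±100 the full control effect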). Particulars: ME-180 AP-1-bla reporter, EGF-induced, beta-lactamase ratio, 5 h; at 7.69 µM (top of the series) unless noted. The procedure, abridged:
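Cells are seeded overnight, exposed to compound titrations and an EC50 level of EGF for 5 hours at 37 °C, then loaded with CCF4 dye for 2.5 hours. Beta-lactamase activity under the AP-1 element is read as a blue/green ratio.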

Assay [2] has as its target Cytochrome P450 1A2 (Homo sapiens) (UniProt P05177). As to the kind of experiment: p450-cyp1a2 (AID 410; calls by dose curve; further: potency means the concentration at half of the fitted maximal effect). The procedure, abridged: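 Read-out is luminescence from luciferin produced by CYP1A2 demethylation of Luciferin-ME (100uM, at Km). Detection reagent stopped the 60 min NADPH-dependent reaction; signals were normalized to 57 uM furafylline.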
Assay [3] has as its target Glucocorticoid receptor (Homo sapiens) (UniProt P04150). As to the kind of experiment: GR-GFP Redistribution (AID 450;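 active means compounds whose dose series gives a full or clear partial fitted curve of increased nuclear translocation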; further: potency means the concentration at half of the fitted maximal effect). Particulars: U2OS GR-GFP nuclear translocation, laser cytometry, 2 h.
The target is the same in assay [4]. The assay is described as follows: GR-EFC Redistribution (AID 451; calls by dose curve; further: potency means the concentration at half of the fitted maximal effect). The settings on record: CHO-K1 GR-EFC translocation, beta-gal luminescence, 2 h. The procedure, abridged:
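CHO-K1 cells expressing nuclear EA and GR-ED fragments of b-gal; compounds titrated up to 46 uM final, 2 h at 37 C. GR nuclear translocation read as complemented b-gal luminescence after 1 h RT detection.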

Assay [5] deals with 3',5'-cyclic-AMP phosphodiesterase 4B (Homo sapiens) (UniProt Q07343). The assay is described as follows: qHTS Assay for Inhibitors of PDE-IV (AID 607; active means well fitted activation curve with a large enough effect in the main read-out, with a control signal flat, not every such curve was filed as active; further: % of control where 0% means no effect). The procedure, abridged:
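The readout is membrane depolarisation from a cAMP-sensing CNG channel, detected with a potential dye at ex 535/em 590. Cells were HEK293-derived (endogenous PDE-IV) at 1000 cells/well, titrated up to 22.9 uM final.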
On the technique in general: Quantitative high-throughput screening tests each substance at several concentrations.

In assay [6] the target is Cytochrome P450 3A4 (Homo sapiens) (UniProt P08684). As to the kind of experiment: qHTS Assay for Inhibitors and Substrates of Cytochrome P450 3A4 (AID 884). Further: potency means the concentration at half of the fitted maximal effect; nearly all actives have a fitted effect of over 50% in size. In outline: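 Luminescent readout of luciferin produced by CYP3A4 (20 nM) dealkylation of Luciferin-PPXE, 25 uM (its KM). NADPH-driven reaction ran 60 min at RT after 10 min compound preincubation; data scaled to 57 uM ketoconazole as 100% inhibition.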

Assay [7] has the same target. The assay is described as follows: qHTS Assay for Activators of Cytochrome P450 3A4 (AID 885). Further: nearly all actives have a fitted effect of over 65% in size. The procedure, abridged: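 Activators are scored by enhanced luminescence from CYP3A4 conversion of luciferin-PPXE (25uM, equal to KM) to luciferin, after 60 min at RT with an NADPH-regenerating system.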
Assay [8] addresses Dual specificity protein kinase CLK4 (Homo sapiens) (UniProt Q9HAZ1). The assay is described as follows: qHTS Assay for Inhibitors of CDC-like Kinase 4 (Kinase-Glo Assay) (AID 1770). Further: nearly all actives have a fitted effect of over 65% in size. Further: potency means the concentration at half of the fitted maximal effect. In outline:
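Readout: Kinase-Glo luminescence from ATP left after a 4.5 h room-temperature reaction of 25 nM Clk4 with 100 uM RS peptide and 1 uM ATP (final). Buffer: 25 mM Tris pH 7.5, 10 mM MgCl2.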

Assay [9] has the same target. The assay is described as follows: qHTS Assay for Inhibitors of CDC-like Kinase 4 (ADP-Glo Assay) (AID 1771). Further: nearly all actives have a fitted effect of over 70% in size. Further: potency means the concentration at half of the fitted maximal effect. In outline: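 In this ADP-Glo format, 1 uM ATP and 100 uM RS peptide served as substrates for 25 nM Clk4 in Mg2+/EGTA/DTT/Triton buffer; reactions ran 1 hr at room temperature before luminescent ADP quantification.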
Assay [10] has the same target. The assay is described as follows: qHTS Assay for Inhibitors of CDC-like Kinase 4 (ADP-FP Assay) (AID 1795). Further: nearly all actives have a fitted effect of over 60% in size. Further: potency means the concentration at half of the fitted maximal effect. In outline:
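FP readout: Orange Transcreener ADP2 tracer (4 nM) plus ADP antibody, read after 30 min at room temperature. Kinase step: 6.25 nM Clk4, 100 uM RS peptide, 1 uM ATP, pH 7.5, 1 h.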

The target in assay [11] is Ubiquitin carboxyl-terminal hydrolase 1 (Homo sapiens) (UniProt O94782). As to the kind of experiment: Inhibitors of USP1/UAF1: Pilot qHTS (AID 504865).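 Further: rhodamine fluorescence freed from ubiquitin-rhodamine substrate followed over time; top concentration of the series differs between compounds; on the % scale 0 is the no-effect control and ±100 the full control effect; nearly all actives have a fitted effect of over 35% in size.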 In outline:
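1nM USP1/UAF1 + cpd, 15 min RT; start w/ Ub-Rho 150nM final; kinetic FL 480/540 nm, 6 reads q60 s. Buffer 50mM HEPES pH 7.8, 0.5mM EDTA, 1mM TCEP, 0.01% Tween-20, 0.1 mg/ml BSA.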

Assay [12] is described as follows: Primary qHTS for small molecule stabilizers of the endoplasmic reticulum resident proteome: Secreted ER Calcium Modulated Protein (SERCaMP) assay (AID 1508630). Further: on the % scale 0 is the no-effect control and ±100 the full control effect. The procedure, abridged: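 The SH-SY5Y reporter protocol was run at 3 concentrations up to 38.3 uM (primary) or 11 concentrations (follow-up): 16 h compound, 100 nM thapsigargin for 4 h, then extracellular luciferase luminescence.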

For assay [13], the target named is Lysosomal acid glucosylceramidase (Homo sapiens) (UniProt P04062). The assay is described as follows: Glucocerebrosidase-p2 (AID 348; in the data active means potency below about 10 µM; further: potency means the concentration at half of the fitted maximal effect). Particulars: purified GBA, blue fluorogenic substrate, 40 min. In outline: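 Normal human glucocerebrosidase (0.2 nM) with blue fluorogenic substrate (80 uM final) in citrate/phosphate pH 5.9 with 10mM sodium taurocholate, 0.01% tween-20; 40 min RT, NaOH/glycine stop; fluorescence Ex 365/Em 440; AC50 from a titration from 0.6 nM upwards.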

Assay [14] addresses Mitogen-activated protein kinase 10 (Mus musculus) (UniProt Q61831). The assay is described as follows: JNK3 AlphaScreen Assay (AID 530; active means well fitted curve in either direction with a large enough effect, not every such curve was filed as active;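 further: kinase came from lysate of stimulated human HepG2 cells; signal reports phosphorylation of biotinylated GST-cJun 1-79 at Ser73 with 10 µM ATP; on the % scale 0 is the no-effect control and ±100 the full control effect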). The procedure, abridged: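 HepG2 lysate (IL-1b/TNFa pre-activated) + biotin-GST-cJun 1-79 + anti-pSer73 cJun; cpd titration, 15 min RT; ATP 10 uM start; Tris pH 7.6, MgCl2, DTT, vanadate; beads in EDTA buffer; AlphaScreen.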
Assay [15] in a line: qHTS Assay for Identification of Small Molecule Agonists for Hypoxia Response Element Signaling Pathway (AID 914; active means well fitted activation curve with a large enough effect in the signal ratio, with a control signal flat, not every such curve was filed as active; the % refers to the signal ratio; further: potency means the concentration at half of the fitted maximal effect). Particulars: ME-180 HRE-bla reporter, beta-lactamase ratio, CoCl2, 17 h; activation: stronger effect = higher value. The procedure, abridged: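 Positive modulation of EC50 CoCl2-induced hypoxia response element signaling is measured in ME-180 cells with a beta-lactamase reporter. Compounds are titrated, incubation runs 17 hours, and %Activity derives from the blue/green ratio.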

Assay [16] in a line: Stat Signaling Pathway (AID 446; active means well fitted curve in either direction with a large enough effect, not every such curve was filed as active;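 further: ME-180 cervical cancer cells given 40 pM IL-6 alongside compound; SIE-controlled beta-lactamase reporter measured as 460/530 nm FRET emission ratio; on the % scale 0 is the no-effect control and ±100 the full control effect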). Particulars: ME-180 (cervical carcinoma) SIE beta-lactamase reporter, IL-6 stimulated, 5 h; at 7.69 µM (top of the series) unless noted. In outline:
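Emission at 460 and 530 nm (excitation 405 nm) reports SIE-controlled beta-lactamase in ME-180 cells. Cells received compound with 40 pM IL-6 for 5 hrs at 37 C; data scaled between 300 pM IL-6 and 125 nM JAK-inhibitor controls.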

Assay [17] is described as follows: NFAT Signaling Pathway (AID 444; active means well fitted curve in either direction with a large enough effect, not every such curve was filed as active). The settings on record: Jurkat NFAT-bla M1, carbachol, beta-lactamase ratio, 5 h; at 7.69 µM (top of the series) unless noted. The procedure, abridged: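 Jurkat cells with NFAT-driven β-lactamase reporter and co-expressed M1 receptor, stimulated with carbachol (final 1 uM, ~EC50), compound titration, 5 h at 37 °C. CCF4 loaded 1 h at RT; 460/530 nm ratio gave %activity and AC50.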

For assay [18], the target named is Cytochrome P450 2C9 (Homo sapiens) (UniProt P11712). As to the kind of experiment: qHTS Assay for Inhibitors and Substrates of Cytochrome P450 2C9 (AID 883). Further: potency means the concentration at half of the fitted maximal effect; nearly all actives have a fitted effect of over 60% in size. The procedure, abridged:
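10nM CYP2C9 + 100uM Luciferin-H (=KM), 25mM KPO4; cpd 10 min 37C; NADPH regen, 60 min 37C; stop/detect with P450 Glo-Buffer 20 min; luminescence. Norm. to 57uM sulphaphenazole as full inhibition.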

The target in assay [19] is Cytochrome P450 2D6 (Homo sapiens) (UniProt P10635). As to the kind of experiment: qHTS Assay for Inhibitors and Substrates of Cytochrome P450 2D6 (AID 891). Further: potency means the concentration at half of the fitted maximal effect; nearly all actives have a fitted effect of over 60% in size. The procedure, abridged:
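Luminescent read-out of luciferin formed by 5 nM human CYP2D6 demethylating 30 uM Luciferin-ME EGE (Km level) over 60 min at room temperature after NADPH regeneration addition. Data normalized to full inhibition by 1.43 uM quinidine.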

For assay [20], the target named is Cytochrome P450 2C19 (Homo sapiens) (UniProt P33261). The assay is described as follows: qHTS Assay for Inhibitors and Substrates of Cytochrome P450 2C19 (AID 899). Further: potency means the concentration at half of the fitted maximal effect; nearly all actives have a fitted effect of over 60% in size. The procedure, abridged: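 Luminescent read-out of luciferin formed from Luciferin-H EGE (10uM, equal to KM). Enzyme 5nM in 50mM KPO4; compound added, 10 min at 37C, then NADPH regenerating system for 60 min at 37C. Full inhibition defined by 57uM ketoconazole.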

Values without a mark were called inactive. Inconclusive results are not listed. Active and inactive are the calls of the source. Unless noted, the call rests on the fitted dose curve; in most records, active means well fitted curve in the direction sought with a large enough effect; inconclusive means small, poorly fitted or top-dose-only effect, or another doubt; inactive means no such curve, though single readings can be large; an effect the other way counts as inactive or inconclusive.

Sequence of Dual specificity protein kinase CLK4 (Homo sapiens) (Q9HAZ1 whole entry, looked up): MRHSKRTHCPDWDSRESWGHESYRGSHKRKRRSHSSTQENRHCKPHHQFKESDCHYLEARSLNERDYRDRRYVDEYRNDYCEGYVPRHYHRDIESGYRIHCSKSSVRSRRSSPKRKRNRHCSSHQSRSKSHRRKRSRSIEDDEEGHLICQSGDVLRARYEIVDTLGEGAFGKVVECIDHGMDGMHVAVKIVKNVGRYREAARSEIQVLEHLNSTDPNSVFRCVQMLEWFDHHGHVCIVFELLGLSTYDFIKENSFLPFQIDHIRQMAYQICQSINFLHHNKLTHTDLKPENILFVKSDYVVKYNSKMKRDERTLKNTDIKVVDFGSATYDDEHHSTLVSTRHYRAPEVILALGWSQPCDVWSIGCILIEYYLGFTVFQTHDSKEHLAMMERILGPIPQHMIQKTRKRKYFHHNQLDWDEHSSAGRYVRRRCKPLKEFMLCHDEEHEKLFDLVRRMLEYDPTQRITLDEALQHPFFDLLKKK
Sequence of Ubiquitin carboxyl-terminal hydrolase 1 (Homo sapiens) (O94782 whole entry, looked up): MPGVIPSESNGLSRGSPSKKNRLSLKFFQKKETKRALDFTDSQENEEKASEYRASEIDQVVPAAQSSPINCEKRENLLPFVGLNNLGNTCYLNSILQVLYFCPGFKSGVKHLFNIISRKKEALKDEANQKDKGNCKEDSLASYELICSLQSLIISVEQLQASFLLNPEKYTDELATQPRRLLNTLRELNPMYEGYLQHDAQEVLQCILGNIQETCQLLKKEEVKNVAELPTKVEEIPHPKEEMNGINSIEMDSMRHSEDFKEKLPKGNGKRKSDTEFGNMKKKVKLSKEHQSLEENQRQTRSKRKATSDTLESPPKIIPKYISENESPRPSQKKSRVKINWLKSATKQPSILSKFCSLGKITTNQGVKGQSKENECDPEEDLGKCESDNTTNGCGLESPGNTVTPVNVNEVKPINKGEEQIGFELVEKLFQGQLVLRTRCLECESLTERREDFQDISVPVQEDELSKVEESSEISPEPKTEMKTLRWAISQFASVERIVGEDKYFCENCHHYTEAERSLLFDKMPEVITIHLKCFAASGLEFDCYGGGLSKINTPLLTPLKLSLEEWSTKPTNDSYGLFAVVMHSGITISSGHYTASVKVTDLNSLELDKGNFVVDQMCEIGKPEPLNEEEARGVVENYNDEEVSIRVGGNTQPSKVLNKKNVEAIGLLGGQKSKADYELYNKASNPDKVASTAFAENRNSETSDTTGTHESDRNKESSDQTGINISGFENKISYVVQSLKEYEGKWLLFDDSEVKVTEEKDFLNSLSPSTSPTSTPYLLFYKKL
Sequence of Cytochrome P450 3A4 (Homo sapiens) (P08684 whole entry, looked up): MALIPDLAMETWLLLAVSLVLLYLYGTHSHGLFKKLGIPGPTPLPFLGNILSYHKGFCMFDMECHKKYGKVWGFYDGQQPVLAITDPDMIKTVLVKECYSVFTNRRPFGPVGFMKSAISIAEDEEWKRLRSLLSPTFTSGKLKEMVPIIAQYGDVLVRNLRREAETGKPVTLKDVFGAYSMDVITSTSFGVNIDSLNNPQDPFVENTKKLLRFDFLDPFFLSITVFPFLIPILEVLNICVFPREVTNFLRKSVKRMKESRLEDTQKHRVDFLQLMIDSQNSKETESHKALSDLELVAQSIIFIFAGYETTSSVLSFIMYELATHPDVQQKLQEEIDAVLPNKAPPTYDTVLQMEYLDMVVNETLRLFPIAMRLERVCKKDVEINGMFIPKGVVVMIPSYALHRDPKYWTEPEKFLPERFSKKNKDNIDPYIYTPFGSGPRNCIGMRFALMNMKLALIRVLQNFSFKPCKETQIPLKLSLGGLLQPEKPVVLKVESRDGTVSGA
Sequence of Cytochrome P450 1A2 (Homo sapiens) (P05177 whole entry, looked up): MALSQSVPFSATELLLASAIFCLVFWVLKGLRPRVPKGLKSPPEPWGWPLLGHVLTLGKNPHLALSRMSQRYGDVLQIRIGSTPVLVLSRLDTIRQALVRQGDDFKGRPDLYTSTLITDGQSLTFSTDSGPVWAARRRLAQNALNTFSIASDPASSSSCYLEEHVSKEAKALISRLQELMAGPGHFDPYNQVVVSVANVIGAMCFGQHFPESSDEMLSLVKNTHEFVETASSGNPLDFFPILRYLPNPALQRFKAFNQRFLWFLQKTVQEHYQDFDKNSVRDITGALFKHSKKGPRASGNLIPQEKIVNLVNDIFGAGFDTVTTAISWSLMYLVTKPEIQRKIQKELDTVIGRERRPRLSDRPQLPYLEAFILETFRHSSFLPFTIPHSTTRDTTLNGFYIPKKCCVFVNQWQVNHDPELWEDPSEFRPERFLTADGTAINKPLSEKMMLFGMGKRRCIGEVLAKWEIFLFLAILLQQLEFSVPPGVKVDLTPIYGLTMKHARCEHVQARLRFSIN
Sequence of Glucocorticoid receptor (Homo sapiens) (P04150 whole entry, looked up): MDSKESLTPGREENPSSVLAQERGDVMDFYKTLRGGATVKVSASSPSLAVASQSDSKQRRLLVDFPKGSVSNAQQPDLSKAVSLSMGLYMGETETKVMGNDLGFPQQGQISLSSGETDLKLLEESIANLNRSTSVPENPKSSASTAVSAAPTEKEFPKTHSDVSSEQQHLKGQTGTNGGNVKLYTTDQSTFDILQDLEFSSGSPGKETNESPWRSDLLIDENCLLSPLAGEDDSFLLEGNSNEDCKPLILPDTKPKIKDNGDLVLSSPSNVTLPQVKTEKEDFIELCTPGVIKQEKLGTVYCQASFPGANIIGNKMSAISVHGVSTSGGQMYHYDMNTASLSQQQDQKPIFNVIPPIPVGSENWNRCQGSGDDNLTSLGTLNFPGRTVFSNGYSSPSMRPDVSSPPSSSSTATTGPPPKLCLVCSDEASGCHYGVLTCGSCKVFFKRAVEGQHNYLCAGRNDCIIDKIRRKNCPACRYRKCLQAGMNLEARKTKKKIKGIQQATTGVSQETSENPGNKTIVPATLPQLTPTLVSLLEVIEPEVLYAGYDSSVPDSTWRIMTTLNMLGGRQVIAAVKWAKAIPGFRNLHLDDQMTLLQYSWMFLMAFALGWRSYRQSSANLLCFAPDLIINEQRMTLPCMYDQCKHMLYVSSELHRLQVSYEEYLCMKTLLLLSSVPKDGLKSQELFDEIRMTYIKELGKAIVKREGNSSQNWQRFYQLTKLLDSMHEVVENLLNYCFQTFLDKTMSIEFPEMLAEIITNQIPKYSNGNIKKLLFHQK
Sequence of Lysosomal acid glucosylceramidase (Homo sapiens) (P04062 whole entry, looked up): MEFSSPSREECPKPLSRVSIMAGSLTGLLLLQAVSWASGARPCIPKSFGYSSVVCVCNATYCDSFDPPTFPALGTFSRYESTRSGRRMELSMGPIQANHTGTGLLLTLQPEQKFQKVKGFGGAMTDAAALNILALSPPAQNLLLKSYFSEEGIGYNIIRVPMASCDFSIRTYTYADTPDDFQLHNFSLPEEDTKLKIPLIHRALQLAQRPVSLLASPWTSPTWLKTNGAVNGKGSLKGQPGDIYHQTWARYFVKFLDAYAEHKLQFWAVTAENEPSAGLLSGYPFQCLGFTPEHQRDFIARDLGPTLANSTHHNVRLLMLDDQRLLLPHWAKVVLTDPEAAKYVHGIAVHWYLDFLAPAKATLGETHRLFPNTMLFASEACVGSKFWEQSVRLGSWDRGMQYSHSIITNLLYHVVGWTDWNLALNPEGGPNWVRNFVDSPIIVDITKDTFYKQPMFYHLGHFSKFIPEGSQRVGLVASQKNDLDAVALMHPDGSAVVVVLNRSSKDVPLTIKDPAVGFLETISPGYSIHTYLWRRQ
Sequence of 3',5'-cyclic-AMP phosphodiesterase 4B (Homo sapiens) (Q07343 whole entry, looked up): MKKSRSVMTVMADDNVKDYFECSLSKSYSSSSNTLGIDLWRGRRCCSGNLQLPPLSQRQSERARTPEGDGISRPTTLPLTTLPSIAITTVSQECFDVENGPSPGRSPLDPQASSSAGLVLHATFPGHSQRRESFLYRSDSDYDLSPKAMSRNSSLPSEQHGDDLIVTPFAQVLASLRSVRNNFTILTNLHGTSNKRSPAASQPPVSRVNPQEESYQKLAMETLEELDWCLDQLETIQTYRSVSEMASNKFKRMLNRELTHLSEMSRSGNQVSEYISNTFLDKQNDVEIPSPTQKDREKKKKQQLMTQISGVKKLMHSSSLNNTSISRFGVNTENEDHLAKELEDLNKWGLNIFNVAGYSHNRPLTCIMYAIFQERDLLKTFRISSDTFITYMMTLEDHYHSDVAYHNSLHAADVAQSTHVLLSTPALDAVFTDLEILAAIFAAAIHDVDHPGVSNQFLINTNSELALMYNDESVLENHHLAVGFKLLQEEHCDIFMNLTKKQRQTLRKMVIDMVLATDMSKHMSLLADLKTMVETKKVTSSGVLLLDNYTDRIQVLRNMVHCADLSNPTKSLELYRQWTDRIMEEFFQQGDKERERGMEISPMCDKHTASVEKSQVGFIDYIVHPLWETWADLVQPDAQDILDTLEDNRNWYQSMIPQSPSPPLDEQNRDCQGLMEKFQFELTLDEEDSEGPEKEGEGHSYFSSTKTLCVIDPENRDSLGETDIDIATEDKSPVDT
Sequence of Cytochrome P450 2C9 (Homo sapiens) (P11712 whole entry, looked up): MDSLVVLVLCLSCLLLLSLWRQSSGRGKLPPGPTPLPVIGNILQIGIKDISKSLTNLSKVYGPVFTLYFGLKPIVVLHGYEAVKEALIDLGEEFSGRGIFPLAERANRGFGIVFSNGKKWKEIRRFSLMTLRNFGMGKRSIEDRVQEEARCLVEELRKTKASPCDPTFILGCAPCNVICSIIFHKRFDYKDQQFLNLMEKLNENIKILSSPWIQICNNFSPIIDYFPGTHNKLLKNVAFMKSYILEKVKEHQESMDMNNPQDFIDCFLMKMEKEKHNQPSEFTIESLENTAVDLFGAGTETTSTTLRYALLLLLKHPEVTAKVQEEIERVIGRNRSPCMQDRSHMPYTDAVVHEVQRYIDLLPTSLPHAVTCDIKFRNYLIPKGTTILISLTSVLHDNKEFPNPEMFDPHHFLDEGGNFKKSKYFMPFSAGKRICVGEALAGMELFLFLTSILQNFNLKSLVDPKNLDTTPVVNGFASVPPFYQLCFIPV

With `COc1ccc2[nH]cc(CCNc3ccnc(-c4ccc(N(C)C)cc4)n3)c2c1`, the activity change, negative = inhibition in assay [1] was 11.2%. Further, the Potency in assay [2] was 0.631 µM (active); in assay [3] it was more than 46 µM; in [4] it was more than 46 µM; in assay [6], 5.01 µM (active); in [8], 15.8 µM (active); in [9], 14.1 µM (active). The Potency result in assay [5], in assay [7], in [10] and in assay [11] was “inactive” in each case. For the same molecule, the outcome in assay [12] was inactive.

With `CCNc1ncc2nc(-c3ccccc3)c(=O)n(Cc3cccc(OC)c3)c2n1`, the Potency was more than 11.4 µM in assay [13], more than 9.22 µM in [3], more than 46 µM in assay [4] and 3.16 µM (active) in assay [15]. Further, the Potency entry in assay [14], in assay [7], in assay [8], in [9], in [10] and in assay [11] was “inactive” each time. The result in assay [12] was inactive.

Regarding `CCNc1ncc2nc(-c3ccc(Cl)cc3)c(=O)n(-c3ccc(OC)cc3)c2n1`, the Potency in [13] was more than 11.4 µM; in assay [3] it was more than 9.22 µM; in assay [4], more than 46 µM. The Potency entry in assay [5], in assay [8], in [9], in assay [10] and in assay [11] was “inactive” throughout. In addition, in [12], the result was inactive.

Turning to `CN(Cc1ccco1)c1ncncc1-c1ccccc1C(F)(F)F`, the activity change, negative = inhibition in assay [1] was 13.8%. Further, the Potency was 12.6 µM (active) in assay [2], more than 46 µM in [3], more than 46 µM in assay [4] and 1.26 µM (active) in [6]. Moreover, the activity, negative = inhibition in [16] was -2.15%. The Potency entry in assay [14], in assay [5], in assay [7], in [8], in [9] and in assay [10] was “inactive” in each case. For the same molecule, the Potency result in assay [11] is “inactive”. Further, in assay [12], the outcome was inactive.

Take `Cc1ccccc1-c1ccc2ncnc(NCc3cccnc3)c2c1`: the values for the activity change, negative = inhibition in assay [1] and in [17] were -2.6% and 2.06%, respectively. Also, the Potency in assay [2] is 0.251 µM (active); in assay [3] it was more than 46 µM; in assay [4], more than 46 µM; in assay [18], 0.794 µM (active); in assay [19], 2 µM (active); in assay [20] it was 1.58 µM (active). The figures for the Potency in [8], in [9] and in assay [10] were 14.1 µM (active), 11.2 µM (active) and 11.2 µM (active), respectively. In addition, the activity, negative = inhibition in [16] is -11%. Further, the Potency result in [14], in [5], in assay [7] and in [11] was “inactive” each time. Besides, in assay [12], the result was inactive.

Consider `COc1ccc(CNc2ccnc(-c3ccc(N(C)C)cc3)n2)c(OC)c1`, for which the results for the activity change, negative = inhibition in assay [1] and in assay [17] were 8.69% and -3.37%, respectively. Moreover, the figures for the Potency in assay [2], in assay [3] and in [4] were 3.16 µM (active), more than 46 µM and more than 46 µM, respectively. Besides, the activity, negative = inhibition in assay [16] was -13.6%. The Potency result in [14], in [5], in assay [7], in [8], in assay [9] and in [10] was “inactive” throughout. Besides, the Potency result in [11] was “inactive”. Besides, the result in [12] was inactive.

For the molecule `CN(C)c1ncc2nc(-c3ccccc3)c(=O)n(Cc3cccs3)c2n1`, the Potency in [13] is more than 11.4 µM; in [3], more than 9.22 µM; in assay [4], more than 46 µM; in [15], 3.16 µM (active). Further, the Potency result in assay [7], in [8], in [9], in [10] and in [11] was “inactive” in each case. For the same molecule, in assay [12], the result was inactive.

The values above are taken from PubChem BioAssay (NCATS).
